# Reference: PubChem BioAssay (NCATS)
# Results filed as inconclusive are left out. A call without a number means that no potency is given here. Unmarked numbers belong to inactive results. Calls of active or inactive are those of the source. Calls come from the whole dose curve; as a rule, active = well fitted cell-killing curve with a large enough effect; inconclusive = small, poorly fitted or top-dose-only effect, or effect the other way; inactive = no such curve, though single readings can be large or run the other way.
# Experiments:
# [1] = Viability qHTS for spleen associated tyrosine kinase inhibitor (SYKi) naive MV4-11 cells (AID 1963823); note: nearly all actives have a fitted effect of over 40% in size
# Procedure, shortened: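 In this viability screen, compounds acted on SYK inhibitor naive MV4-11 cells for three days (72 hr, 37 C). Remaining viable cells were measured by CellTiter-Glo luminescence following a 10 min room-temperature development.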
# [2] = Viability qHTS for spleen associated tyrosine kinase inhibitor (SYKi) drug resistant MV4-11 cells (AID 1963824); note: nearly all actives have a fitted effect of over 35% in size
# Procedure, shortened: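 SYK-inhibitor-resistant MV4-11 AML cells were seeded at 500 per well onto compound and cultured 72 hours (37 °C, 5% CO2). CellTiter-Glo was then added, and after 10 min at room temperature, luminescence gave viability.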
# Potency is the fitted concentration of half-maximal effect.
SMILES,viability (% of control) [1],"viability, % of control [2]",Potency [1],Potency [2]
C[C@@H]1O[C@@H](O[C@H]2[C@H](O[C@H]3[C@H](O[C@H]4CC[C@@]5(C)C(CC[C@]6(C)C5CC=C5[C@@H]7CC(C)(C)C[C@@H](O)[C@]7(C)CC[C@]56C)[C@@]4(C)CO)O[C@H](C(=O)O)[C@@H](O)[C@@H]3O)O[C@H](CO)[C@H](O)[C@@H]2O)[C@H](O)[C@H](O)[C@H]1O (stereo partly specified),74.1% [at 9.25 µM],80.3% [at 9.25 µM],–,–
Fc1ccc(C2CCNC[C@H]2COc2ccc3c(c2)OCO3)cc1 (stereo partly specified),–,–,16.4 µM (active),9.2 µM (active)
Cc1cnc(NC(=O)Nc2cc(Br)c(C)cc2OCC2CNCCO2)cn1 (stereo unspecified),–,–,0.731 µM (active),0.82 µM (active)
COC1=CC(=O)C[C@@H](C)[C@]12Oc1cc(OC)cc(OC)c1C2=O,–,–,inactive,inactive
O=C1C[C@]23C=CCN4CCC5c6cc7c(cc6N1[C@@]5(CC2)C43)OCO7 (stereo partly specified),–,–,10.1 µM (active),14.3 µM (active)
CC1(O)CC(O)C2(O)C=COC(O[C@@H]3O[C@H](CO)[C@@H](O)[C@H](O)[C@H]3O)C12 (stereo partly specified),–,–,inactive,inactive
CN1CC[C@@H](c2c(O)cc(O)c3c(=O)cc(-c4ccc(C(F)(F)F)cc4Cl)oc23)[C@@H]1CO,–,–,16.4 µM (active),18.4 µM (active)
C=C1C(=O)OC2C1CCC(=C)C1CC(OC(C)=O)C(=C)C12 (stereo unspecified),–,–,3.26 µM (active),2.31 µM (active)
Oc1cccc(Nc2ccnc3cc(-c4cccc(CN5CCOCC5)c4)sc23)c1,–,–,0.291 µM (active),0.461 µM (active)
C=C1CCC[C@]2(C)CC[C@@H](C(=C)C(=O)O)[C@H](O)[C@@H]12,–,–,inactive,inactive
CC[C@@H](N)CNc1ccnc(-c2cc(-c3cnn(C)c3)ccc2O)n1,–,–,0.92 µM (active),1.64 µM (active)
CC1(C)CC[C@]2(C(=O)O)CC[C@]3(C)C(=CCC4[C@@]5(C)C[C@H](O)[C@H](O[C@@H]6O[C@H](CO)[C@@H](O)[C@H](O)[C@H]6O)[C@@](C)(CO)C5[C@H](O)C[C@]43C)[C@@H]2C1 (stereo partly specified),–,–,inactive,inactive
CCC(C)C(=O)Oc1cc(C)ccc1C1(COC(=O)C(C)C)CO1 (stereo unspecified),–,–,2.86 µM (active),2.02 µM (active)
CC[C@H](C)[C@@H]([C@@H](CC(=O)N1CCC[C@H]1[C@H](OC)[C@@H](C)C(=O)N[C@@H](Cc1ccccc1)c1nccs1)OC)N(C)C(=O)[C@@H](NC(=O)[C@H](C(C)C)N(C)C)C(C)C,–,–,inactive,inactive
C=C[C@@]1(C)CC(=O)C2[C@](C)(O1)[C@@H](OC(C)=O)[C@@H](O)[C@H]1C(C)(C)CCC[C@]21C (stereo partly specified),97.8% [at 9.25 µM],89.7% [at 9.25 µM],–,–
CCN[C@@H]1C[C@H](N)[C@@H](O[C@H]2OC(CN)=CC[C@H]2N)[C@H](O)[C@H]1O[C@H]1OC[C@](C)(O)[C@H](NC)[C@H]1O,–,–,inactive,inactive
C[C@@H]1O[C@@H](O[C@H]2[C@H](O[C@H]3[C@H](O[C@H]4CC[C@@]5(CO)C(CC[C@]6(C)C5CC=C5C7CC(C)(C)C[C@@H](O)[C@]7(C)CC[C@]56C)C4(C)C)O[C@H](C(=O)O)[C@@H](O)[C@@H]3O)OC[C@@H](O)[C@@H]2O)[C@H](O)[C@H](O)[C@H]1O (stereo partly specified),63.5% [at 9.25 µM],70% [at 9.25 µM],–,–
CC[C@H]1OC(=O)[C@H](C)[C@@H](O[C@H]2C[C@@](C)(OC)[C@@H](O)[C@H](C)O2)[C@H](C)[C@@H](O[C@@H]2O[C@H](C)C[C@H](N(C)C)[C@H]2O)[C@](C)(O)C[C@@H](C)/C(=N/OCOCCOC)[C@H](C)[C@@H](O)[C@]1(C)O,–,–,inactive,inactive
OC[C@H]1O[C@@H](O[C@@H]2OC=C[C@H]3[C@H](O)[C@@H]4O[C@]4(CO)[C@@H]23)[C@H](O)[C@@H](O)[C@@H]1O,–,–,inactive,inactive
CC(C)CN(C[C@@H](O)[C@H](Cc1ccccc1)NC(=O)O[C@@H]1CO[C@H]2OCC[C@H]21)S(=O)(=O)c1ccc(N)cc1,–,–,inactive,inactive
O=C(O)Cc1cn(C2OCC(O)C(O)C2O[C@@H]2O[C@H](CO)[C@@H](O)[C@H](O)[C@H]2O)c2ccccc12 (stereo partly specified),–,–,inactive,inactive
O=C(OC1C=C(CO)C2C(OC3OC(CO)C(O)C(O)C3O)OC=CC12O)c1ccc(O)cc1 (stereo unspecified),–,–,inactive,inactive
C[C@H]1CC[C@@H]2N(C1)C[C@@H]1[C@H]([C@@H](O)[C@H](O)[C@]3(O)[C@H]1C[C@@]14OC5(O)[C@@H](C[C@@H](O)[C@@H]31)[C@]4(C)CC[C@@H]5O)[C@]2(C)O,–,–,inactive,inactive
COc1ccccc1OCCNCC(O)CCOc1cccc2[nH]c3ccccc3c12 (stereo unspecified),–,–,9.2 µM (active),9.2 µM (active)
COc1ccc2c(c1)C(C(=O)N(Cc1ccc(N(C)C)cc1)c1ccc(C(C)C)cc1)CCC2 (stereo unspecified),–,–,16.4 µM (active),14.6 µM (active)
CC(=O)NC1CC(=O)C23C(=O)NC(Cc4c[nH]c5ccccc45)C2C(C)=C(C)C(O)C3/C=C/CC(C)/C=C(/C)C(O)C1O (stereo unspecified),–,–,inactive,inactive
CC[N+]1(C/C2=C/CCCCCC2)CCC(NC(=O)C2c3cc(Cl)ccc3Oc3ccc(Cl)cc32)CC1 (stereo unspecified),–,–,6.51 µM (active),3.66 µM (active)

SMILES,viability (% of control) [1],"viability, % of control [2]",Potency [1],Potency [2]
COc1c2c(c(C)c3c1C(=O)OC3)OC1(C)CC(O)C3(O)C(C)(C)OC(=O)CCC3(C)C1C2 (stereo unspecified),–,–,inactive,inactive
CNCc1cc(-c2ccccc2F)n(S(=O)(=O)c2cccnc2)c1,–,–,inactive,13 µM (active)
C=C1C(=O)OC2/C=C(/C)C3=CC(=O)C(C)(CC(OC(=O)/C(C)=C/COC(C)=O)C12)O3 (stereo unspecified),–,–,0.893 µM (active),0.796 µM (active)
Cc1ccc(NS(=O)(=O)c2cc3c(cc2NC(C)CO)NC(=O)CC3)cc1C (stereo unspecified),–,–,12.9 µM (active),10.2 µM (active)
OC[C@H]1O[C@@H](OCc2ccccc2)[C@H](O)[C@@H](O)[C@@H]1O,–,–,inactive,inactive
O=C1OC(/C=C/c2ccccc2)=NC/1=C\c1cccnc1,–,–,inactive,inactive
C=CCc1ccc(O[C@@H]2O[C@H](CO)[C@@H](O)[C@H](O)[C@H]2O)c(OC)c1,–,–,inactive,inactive
CC1C(=O)OCC2=CCN3CCC(OC(=O)C(C)(O)C1(C)O)C23 (stereo unspecified),–,–,inactive,inactive
CCn1c(=O)c(-c2ccc(-c3cncc(C)n3)cc2Cl)cc2cnc(NCCC3CCN(C)CC3)nc21,–,–,1.18 µM (active),2.09 µM (active)
O=S(=O)(NCc1cccc2ccccc12)c1cc(Cl)c(Oc2cccc(N3CCNCC3)c2)s1,–,–,2.59 µM (active),4.61 µM (active)
C[C@]12CCC(=O)C=C1[C@@H](O)C[C@@H]1[C@@H]2[C@@H](O)C[C@@]2(C)[C@H]1CC[C@]2(O)C(=O)CO,–,–,inactive,inactive
C[C@@H](OC(=O)/C=C/c1ccc(O)cc1)C1=C[C@]2(C=C[C@@H]3C(C(=O)O)=CO[C@@H](O[C@@H]4O[C@H](CO[C@@H]5O[C@H](CO)[C@@H](O)[C@H](O)[C@H]5O)[C@@H](O)[C@H](O)[C@H]4O)[C@@H]32)OC1=O,–,–,inactive,inactive
CC1(C)[C@@H](O[C@H]2O[C@H](C(=O)O)[C@@H](O)[C@H](O)[C@H]2O[C@@H]2O[C@H](C(=O)O)[C@@H](O)[C@H](O)[C@H]2O)CC[C@]2(C)[C@H]3C(=O)C=C4[C@@H]5C[C@@](C)(C(=O)O)CC[C@]5(C)CC[C@@]4(C)[C@]3(C)CC[C@@H]12,–,–,inactive,inactive
Cc1ccc(C(=O)N(CCCN)C(c2oc3cc(Cl)ccc3c(=O)c2Cc2ccccc2)C(C)C)cc1 (stereo unspecified),–,–,inactive,inactive
CCCCc1nc(Cl)c(CO)n1Cc1ccc(-c2ccccc2-c2nnn[nH]2)cc1,–,–,inactive,inactive
COc1cc([C@H]2OC[C@@H]3[C@@H](c4ccc(O[C@@H]5O[C@H](CO)[C@@H](O)[C@H](O)[C@H]5O)c(OC)c4)OC[C@]23O)ccc1O,–,–,inactive,inactive
CC1=C[C@H](O)[C@H]2C(C)(C)CCC[C@]2(C)[C@@]1(O)CO,–,–,inactive,4.11 µM (active)
CC1=C2CC(O)(C(C)(C)O)C(O[C@@H]3O[C@H](CO)[C@@H](O)[C@H](O)[C@H]3O)CC(C)C2CC1=O (stereo partly specified),–,–,inactive,inactive
C=CC(=O)Nc1ccc(CN2C(=O)N(c3cc(OC)cc(OC)c3)Cc3cnc(Nc4ccc(N5CCN(C)CC5)cc4)nc32)cc1,–,–,1.16 µM (active),1.3 µM (active)
COC(=O)[C@@H]1C2CC3c4[nH]c5ccccc5c4CCN3CC2CC[C@@H]1O (stereo partly specified),–,–,inactive,inactive
CC1CCC23COC(=O)C2=CC(O)CC3C1(C)CCC1=CC(=O)OC1O (stereo unspecified),–,–,inactive,inactive
NS(=O)(=O)c1ccc(N=Nc2c(O)[nH]c3ccc(Br)cc23)cc1,–,–,0.13 µM (active),1.03 µM (active)
O=C(Nc1ccccc1-c1cn2c(CN3CCNCC3)csc2n1)c1ccc2ccccc2n1,–,–,10.3 µM (active),20.6 µM (active)
CC1C2=CC(=O)OC2(O)CC2C1C(OC(=O)c1ccccc1)C(OC(=O)c1ccccc1)C1(O)C2(C)CCC(O)C1(C)C(=O)O (stereo unspecified),–,–,inactive,inactive
COC(=O)C1=COC(OC2OC(CO)C(O)C(O)C2O)C2C(C)C(OC(C)=O)C(OC(=O)c3ccccc3)C12 (stereo unspecified),–,–,inactive,inactive
CC(C)=CC[C@H]1O[C@]2(O)C([C@H]3CCC4[C@@]5(C)CC[C@H](O[C@@H]6O[C@H](CO)[C@H](O)[C@H](O[C@@H]7O[C@H](CO)[C@@H](O)[C@H](O)[C@H]7O)[C@H]6O[C@@H]6O[C@@H](C)[C@H](O)[C@@H](O)[C@H]6O)C(C)(C)C5CC[C@@]4(C)[C@]3(C)[C@H]2O)[C@@]1(C)O (stereo partly specified),84.2% [at 9.25 µM],80.7% [at 9.25 µM],–,–
